# Screening results deposited in PubChem by National Center for Advancing Translational Sciences (NCATS).
# Rows were chosen to be rich in hits. Some 10% of all compounds tested hit in one or more screens of this group.
# NIH3T3 tox = Cytotoxic Profiling in NIH 3T3 Cell Line of Diverse Libraries Using Quantitative High-Throughput Screening; NIH 3T3 viability, CellTiter-Glo ATP luminescence, 48-72 h; Potency, µM (top dose mostly 96.7 µM), inactives show top-dose activity change, negative = cytotoxicity, usual class: inhibitors; actives 4.3% (n = 94,000); also: nearly all actives have a fitted effect of over 55% in size
#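 Viability of NIH 3T3 cells after 48 or 72 hr compound treatment at 37 °C was assessed by CellTiter-Glo, with luminescence imaged following a 10 min room-temperature step.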
# GPT2 inh = Primary qHTS assay for inhibitors of Glutamate pyruvate transaminase 2 (GPT2); Potency, µM (titrated, usually from 57.7 µM), inactives show top-dose activity change, negative = inhibition, hits mostly inhibitors; Recombinant GPT2, coupled pyruvate oxidase/HRP Amplex Red fluorescence; AID 1671188, 2021; actives 0.25% (n = 100,000); also: nearly all actives have a fitted effect of over 60% in size
# Target sequence (Q8TD30 whole entry, looked up): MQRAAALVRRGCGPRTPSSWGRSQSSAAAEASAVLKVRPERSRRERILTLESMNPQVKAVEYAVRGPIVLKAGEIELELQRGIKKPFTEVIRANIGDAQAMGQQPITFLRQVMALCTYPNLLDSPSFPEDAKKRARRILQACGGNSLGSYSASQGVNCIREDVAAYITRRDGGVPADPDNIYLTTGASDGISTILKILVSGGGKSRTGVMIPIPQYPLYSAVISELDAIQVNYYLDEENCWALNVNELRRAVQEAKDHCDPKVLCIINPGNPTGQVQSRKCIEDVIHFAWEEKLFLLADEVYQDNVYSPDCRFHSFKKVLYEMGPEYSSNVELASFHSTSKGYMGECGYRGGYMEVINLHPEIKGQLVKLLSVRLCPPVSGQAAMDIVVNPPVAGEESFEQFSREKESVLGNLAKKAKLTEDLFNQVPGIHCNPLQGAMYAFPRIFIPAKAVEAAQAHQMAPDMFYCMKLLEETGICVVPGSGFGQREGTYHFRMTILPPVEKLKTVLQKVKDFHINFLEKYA
#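 Recombinant GPT2 (10ng/uL) with 250uM a-KG and 2mM L-alanine, 30 min at room temperature, in HEPES pH 7.5 buffer. Pyruvate detected by pyruvate oxidase/HRP/Amplex Red fluorescence after 30 min in the dark; AOA (50uM) as positive control.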
# FLuc inh = Firefly luciferase inhibition profiling of diverse chemical library using quantitative high-throughput screening; Luciferin 4-monooxygenase (Photinus pyralis), P08659; purified P. pyralis luciferase, luminescence, biochemical; Potency, µM (doses to about 115 µM), most hits filed as inhibitors; actives 2.5% (n = 76,000); also: nearly all actives have a fitted effect of over 65% in size
#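 Cell-free enzyme assay, 10nM P. pyralis luciferase, luciferin and ATP each at 10uM. Inhibition profiled over a 6-point titration, read as luminescence.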
# hNpr1 antagonist = Natriuretic polypeptide receptor (hNpr1) antagonism - Primary qHTS | Potency, µM (highest dose often 46.3 µM), without a hit: at the top dose activity change, negative = inhibition, hits mostly inhibitors | Atrial natriuretic peptide receptor 1 (Homo sapiens), P16066 | HEK293 hNpr1 GloSensor cGMP, ANP-stimulated luminescence | AID 1347048, 2019 | actives 1.6% (n = 76,000); calls by dose curve; also: nearly all actives have a fitted effect of over 60% in size
#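 Compound pre-incubated 30 min at room temperature on GloSensor-loaded HEK293 cells stably carrying hNpr1 and the pGS-40F cGMP biosensor. Stimulation uses hNppA at 0.1 nM final; luminescence is taken at baseline and 20 min post-agonist.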
# HEK cytotox = Cytotoxic Profiling in HEK 293 Cell Line of Diverse Libraries Using Quantitative High-Throughput Screening | HEK 293 viability, ATP luminescence (CellTiter-Glo), 48-72 h | Potency, µM (series often up to 115 µM), without a hit: at the top dose activity change, negative = cytotoxicity, most hits filed as inhibitors | actives 6.6% (n = 94,000) | AID 1345083, 2018; also: nearly all actives have a fitted effect of over 60% in size
#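 Luminescence from cellular ATP, measured with CellTiter-Glo, indicates HEK 293 viability. Cells plated at 250 cells/well are treated with compound for 48 or 72 hr at 37 degree Celsius before reagent addition.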
# The depositor's hits bear a star; i = inactive; ? = inconclusive; . = no result shown; [ ] = remark or other dose. Unless noted, calls follow the shape of the dose curve; as a rule, active = well fitted curve in the direction sought with a large enough effect; inconclusive = small, poorly fitted or top-dose-only effect, or another doubt; inactive = no such curve, though single readings can be large; an effect the other way counts as inactive or inconclusive. % is scaled to controls: 0 for no effect and ±100 for the full control effect; potency is read from the fitted curve at half-maximal effect.
SMILES,NIH3T3 tox,GPT2 inh,FLuc inh,hNpr1 antagonist,HEK cytotox
Fc1ccc(-c2cc(CC3(NCc4ccc(OC(F)(F)F)cc4)COC3)no2)cc1,100µM*,-11.0%[88.5 µM],i,?,79.4µM*
O=C1Cc2c(-c3cccc(N4CCOCC4)c3)n[nH]c2CN1CCOc1ccccc1,?,-12.1%[88.5 µM],i,-5.4%[70.6 µM],?
COCc1cc(CC2(NCc3ccccc3)COC2)no1,-12.8%[230 µM],1.2%[88.5 µM],i,-0.8%[70.6 µM],-18.1%[230 µM]
Fc1ccc(CN2CC[C@H](c3nc4ccccc4s3)C2)cc1F,?,1.5%[88.5 µM],44.7µM*,-5.7%[70.6 µM],100µM*
O=C(C[C@@H]1CCNC[C@@H]1Cc1cc(CSc2ccccc2)on1)NC1CCCCC1,100µM*,i,i,-4.1%[70.6 µM],89.1µM*
c1ccc(Oc2ccccc2-c2cc(-c3cn[nH]c3)c3cncn3c2)cc1,?,4.7%[88.5 µM],i,-15.7%[70.6 µM],?
CCn1c2c(c(=O)n1-c1ccccc1)CCN(Cc1cncc(OC)c1)C2,100µM*,i,i,2.4%[70.6 µM],i
CC(=O)N1CCCC(c2nnc3n2CCNC3)C1 (configuration not stated),i,-11.1%,.,.,i
CN(C)C(=O)C1CN(Cc2ccccc2)C(=O)N1 (configuration not stated),-10.2%[461 µM],2.7%[192 µM],i,26.2%[230 µM],-1.3%[575 µM]
Cc1nnc(-c2cc(C(=O)NC3CCOCC3)ccn2)n1CCc1ccccc1,89.1µM*,i,i,3.6%[70.6 µM],i
Cc1ccc(-c2nnc(C3CN(C(=O)c4ccccc4)CC34CCOCC4)o2)cc1 (configuration not stated),-3.8%,3.9%,i,-0.8%,-14.4%
Fc1ccc(-c2noc([C@@H]3Cc4nc[nH]c4CN3Cc3cccs3)n2)cc1Cl,50.1µM*,i,56.2µM*,-27.7%[70.6 µM],?
Cc1noc(C)c1-c1cc2cc(CO)oc2c(N2CCN(c3ccccn3)CC2)n1,?,1.8%[88.5 µM],i,-15.3%[70.6 µM],70.8µM*
O=C(c1nc(-c2ccc(Cl)nc2)c2cnccn12)N1CCN(c2ncccn2)CC1,i,-3.8%,.,.,i
CC(=O)N1CCN(C(=O)C[C@@H]2CCNC[C@@H]2Cc2cc(COc3ccccc3)on2)CC1,-18.9%,0.6%,i,-2.4%,-7.2%
CCOc1cc(C(=O)N2CCC[C@H]2c2nc(-c3ccccc3Cl)no2)cc(OCC)c1OCC,?,i,i,1.9%,?
Cc1noc2c(-c3cccnc3NCc3cccnc3)cc(-c3ccccc3)nc12,?,?,i,5.6%[70.6 µM],?
O[C@@H]1CC(CNCc2ccc(F)cc2)(COc2cccnc2)C[C@@H]1O (some centres not stated),-17.7%[174 µM],?,i,-0.1%[70.6 µM],-7.5%[172 µM]
CN(C)c1cccc(C(=O)NC2CCCN(c3cc(-c4ccccc4)[nH]n3)C2)c1 (configuration not stated),?,-4.3%,35.5µM*,-11.0%,?
CC1=C[C@@H](CNCc2ccco2)[C@H](C(C)C)C[C@H]1Cc1nnc(-c2ccccc2F)o1,?,-0.4%[88.5 µM],i,-21.1%[70.6 µM],79.4µM*
CC(=O)Nc1ccc(CN2CCC3(CC2)CN[S+](=O)([O-])c2ccccc2N3)cc1,-9.4%,2.7%,i,0.0%,-8.5%
Cc1nc(-c2ccccc2)n(Cc2ccc(F)cc2Cl)c(=O)c1CCO,44.7µM*,0.3%,i,-21.3%,28.2µM*
CC(=O)NC1(C)CCN(Cc2ccccc2-c2ccc3c(ccn3C)c2)C1 (configuration not stated),89.1µM*,?,i,0.5%[70.6 µM],100µM*
Cc1ccc(-c2ccc(CN)cc2)cc1Cl,31.6µM*,-11.0%[88.5 µM],.,.,31.6µM*
CCCOc1cccc(-c2cc3c(cc2OC)C(CO)CC(C)(C)CO3)c1 (configuration not stated),31.6µM*,.,.,.,35.5µM*
SMILES,NIH3T3 tox,GPT2 inh,FLuc inh,hNpr1 antagonist,HEK cytotox
COc1ccc(CN2CCC(N3Cc4cnc(C)n4C3=O)CC2)cc1,-17.8%[138 µM],-3.0%[88.5 µM],i,0.0%[70.6 µM],?
C[C@@H](NC(=O)C1CC1)c1c(-c2ccc(F)cc2)noc1C(=O)O,-12.4%[138 µM],-10.4%[88.5 µM],i,0.6%[70.6 µM],-11.9%[172 µM]
Cn1ccnc1C(=O)C1CCCN(Cc2cc(=O)c3cccc(Cl)c3[nH]2)C1 (configuration not stated),?,2.7%,i,1.3%,?
O=C(c1ccc2ccccc2n1)N1CCC(c2n[nH]c(=O)n2-c2ccccc2)CC1,44.7µM*,-6.5%,i,0.0%,3.5%
COc1ccccc1CNC(=O)[C@@H]1Cc2c[nH]c3cccc(c23)[C@H](CC(C)C)N1,28.2µM*,1.7%[88.5 µM],i,-20.2%[70.6 µM],35.5µM*
O=C1NC(=NC2CCCCC2)C2(CCN(Cc3ccccc3)C2)N1c1cccnc1 (configuration not stated),?,3.8%,.,.,-19.2%
CC1=C[C@@H](CNC(=O)CCCC(=O)O)[C@H](C(C)C)C[C@H]1Cc1nc2c(C)cccc2[nH]1,-26.8%[174 µM],i,i,4.3%[70.6 µM],-17.4%[172 µM]
N#Cc1ccc(C(=O)N2CCCN(c3cc(-c4ccc(Cl)cc4)[nH]n3)CC2)cc1,?,-25.7%,i,?,28.2µM*
Cc1cccc(-c2nocc2CCC(=O)NC2CCN(Cc3ccccc3)CC2)c1,?,2.0%,31.6µM*,-18.9%,?
COc1ccc(-n2cc(CN3CCCC(O)C3)c(-c3cccc(F)c3)n2)cc1 (configuration not stated),?,-10.6%,28.2µM*,0.2%,?
c1ccc(-c2cnc3n[nH]c(-c4ccc5c(c4)OCO5)c3n2)cc1,-14.9%[138 µM],-1.8%[88.5 µM],i,-21.1%[70.6 µM],?
CC1=C[C@@H](CN(C)CCC#N)[C@H](C(C)C)C[C@H]1Cc1nnc(-c2ccc(C)cc2)o1,?,-5.8%[88.5 µM],i,?,50.1µM*
Cc1cc(N)n(CC(=O)N[C@@H]2COCC[C@@H]2OCc2cscn2)n1,2.1%,0.6%,i,-4.0%,-8.5%
O=C(N[C@H]1CO[C@H]2[C@@H]1OC[C@@H]2Nc1nccc(-c2ccc(-c3ccccc3)cc2)n1)c1ccccc1,?,-3.1%,i,?,10µM*
CNC(=O)c1cc(C2CC2)nc2c1c(C1CCN(C(=O)c3ccccc3Cl)C1)nn2C (configuration not stated),-22.0%,.,.,.,-17.9%
COc1cccc(CC(=O)N2CC(Oc3ccc(-c4nc(-c5ccccc5)no4)cc3)C2)c1,?,i,8.91µM*,3.55µM*,12.6µM*
CN(Cc1ccccc1)C(=O)C[C@@H]1c2nc(NC(=O)c3ccc(F)cc3)sc2C[C@@H]2[C@](C)(CO)[C@H](O)CC[C@]21C,25.1µM*,i,i,-10.4%,?
O=C(C[C@@H]1CCNC[C@@H]1Cc1cc(-c2ccccc2)on1)N1CCC(Cc2ccccc2)CC1,28.2µM*,2.1%,i,6.8%,?
CN(C)S(=O)(=O)N1CCc2nc3cc(-c4ccccc4)[nH]n3c(=O)c2C1,-18.4%,i,0.447µM*,2.3%,-2.2%
